Drawing on PubChem BioAssay AID463173 (ICCB-Longwood Screening Facility, Harvard Medical School, 2010), this text covers survival for 96 compounds.

Molecules are shown by their SMILES. The whole screen tested about 52,000 compounds, of which about 4,300 (8.3%) were called active. Many of the other results were omitted from the sample, so actives are more common in it than they were. Unmarked numbers belong to inactive results. Rule as the data show it: active = survival mostly below about 52% (no sharp cut-off); inactive = mostly above about 56%.

This experiment deals with DeltatarO mutant. The experiment is described as follows: growth inhibition of S. aureus wild type versus tarO mutant, primary screen, teichoic acid synthesis inhibitors, RN4220, OD600 (AID 463173). The settings on record: OD600, 18 h, stronger effect = lower value, screened at 18.75 µg/mL (by protocol).
Consider `Cc1ccc2oc3c(c(=O)c2c1)C(c1ccc(OCC(N)=O)cc1)N(Cc1ccc2c(c1)OCO2)C3=O` (stereo unspecified), for which the survival was 93%.
Consider `O=C(COCc1cc(-c2cccs2)on1)N1CCN(c2cccc(Cl)c2)CC1`, for which the survival was 37% (active).
Regarding `COc1ccc(-c2noc(N3CCN(c4ccc(Cl)cc4)CC3)n2)cc1OC`, the survival was 80%.
Consider `Cc1ccc(C(=O)Nc2nnc(S(=O)(=O)N3CCCCCC3)s2)cc1`, for which the survival was 79%.
In the case of `CCOC(=O)c1cnc2cc(-c3ccc(OCC)cc3)nn2c1-c1ccccc1`, the survival was 68%.
In the case of `Cc1ccc(S(=O)(=O)Nc2nc3c(s2)C(=O)CC(C)(C)C3)cc1`, the survival is 91%.
For `Cc1nc2nc(SCC(=O)NCc3ccccc3Cl)nn2c(C)c1Cc1ccccc1`, the survival was 64%.
Regarding `Cc1ccc(OCC(=O)NCC2(N(C)C)CCCCC2)cc1C`, the survival was 83%.
For `CCOCCOC(=O)c1ccc(NC(=O)/C=C/c2ccc(OC)c(OC)c2)cc1`, the survival was 137%.
Then `COc1ccc(-c2cn3cccnc3n2)cc1NC(=O)Nc1ccc(Cl)cc1`, with 84%; and `CCCCCn1c(CCNC(=O)c2cccc(C)c2)nc2ccccc21`, with 32% (active); and `CCN1CCN(Cc2c(O)ccc3oc(C)c(C(=O)Nc4ccc(C)cc4C)c23)CC1`, with 92%.
As to `CCc1ccc(NC(=O)c2ccc3c(c2)nnn3CC)cc1`, the survival is -4% (active).
As for `COc1cccc(CNC(=O)CN2C(=O)COc3ccc(S(=O)(=O)N4CCOCC4)cc32)c1`, the survival is 94%.
The figure for `Cc1ccccc1NC(=O)CCn1nc(-c2ccc(Cl)cc2)c2ccccc2c1=O` is 95%; for `CCCn1c(CCC(=O)Nc2ccccc2OC)nc2cccnc21` it is 88%.
Then `COc1ccc(NC(=O)CCCN2C(=O)C(c3ccccc3)Oc3cccnc32)c(OC)c1` (stereo unspecified), with 81%; and `O=S(=O)(c1ccc(F)cc1)N1CCCCC1`, with 86%.
`CCCCc1ccc(NC(=O)c2ccc3c(c2)CCN3S(=O)(=O)CC)cc1`: the survival was 38% (active).
The figure for `CC(=O)Nc1nonc1-c1nnc(SCc2ccc(F)cc2Cl)n1C` is 45%; for `Cc1ccc(C(c2nnnn2C2CCCC2)N2CCc3ccccc32)cc1` (stereo unspecified) it is 100%; for `COc1ccc(-c2cc(C(F)(F)F)nc(NCc3ccccc3)n2)cc1` it is -4% (active).
For `O=C(NCCc1ccc(Cl)cc1)c1ccc2c(c1)N(Cc1ccccc1)C(=O)CS2`, the survival was 25% (active).
For `Cc1nc2ccccn2c(=O)c1NC(=O)c1ccc(F)c(F)c1`, the survival is 99%.
Turning to `Cc1ccc2oc3c(c(=O)c2c1)C1(C(=O)N(C)c2ccccc21)N(CCCO)C3=O` (stereo unspecified), the survival was 51% (active).
`CCCCC(=O)N(c1ccc2oc(C)c(C(C)=O)c2c1)S(=O)(=O)c1ccc(F)cc1C`: the survival is 62%.
The figure for `Cc1cccc(CN2C(=O)c3ccccc3Sc3ccc(C(=O)NCc4ccco4)cc32)c1` is 102%; for `COc1ccc(Br)cc1CNC(=O)c1ccc2c(c1)nc1n2CCC(C)C1` (stereo unspecified) it is 75%; for `Oc1c(C(c2cccc(Cl)c2)N2CCOCC2)sc2nc(-c3ccco3)nn12` (stereo unspecified) it is 84%.
The figure for `O=C(NCC(c1cccnc1)N1CCc2ccccc21)c1cccc(Br)c1` (stereo unspecified) is 41% (active).
In the case of `Cc1cc(N)cc(C(=O)O)c1O`, the survival is 104%.
Consider `CCn1c(C(=O)NCc2cccc(Br)c2)cc2oc3ccccc3c21`, for which the survival is 50%.
The figure for `Cc1ccc(N2CCN(C(=O)C3CCN(c4ncnc5c4nc4n5CCCCC4)CC3)CC2)c(C)c1` is 79%; for `Cc1cccc(NC(=O)CSc2nnc3scc(-c4ccccc4)n23)c1` it is 40% (active); for `Cc1ccc(-n2ncc(C(=O)NCc3ccccn3)c2C2CCN(C(=O)OC(C)(C)C)CC2)cc1C` it is 102%.
Then `Fc1ccc(C(c2nnc(-c3ccccc3)o2)N2CCN(c3cccc(Cl)c3)CC2)cc1` (stereo unspecified), with 91%; and `CCCn1c2ccccc2c2cnn(CC(=O)NCCc3ccc(C)cc3)c(=O)c21`, with 128%; and `Cc1cc(NC(=O)c2ccc(NC(=O)CCS(=O)(=O)c3cccs3)cc2)ccc1Br`, with 35% (active).
Regarding `Cc1c(C(=O)N2CCCC2)oc2c1-c1nn(CC(=O)NC(C)c3ccccc3)cc1CC2` (stereo unspecified), the survival is 72%.
With `O=C(C1CC1)N1c2ccccc2Sc2ccccc21`, the survival was 73%.
Take `Cc1oc2c(c(C)cc3oc(=O)c(CC(=O)NCc4ccc(F)cc4)c(C)c32)c1C`: the survival is 89%.
Take `COc1cccc(NC(=O)c2cc3c(=O)n(Cc4cccnc4)ccc3nc2C)c1`: the survival was 101%.
Take `Cc1ccc(C(=O)c2oc3ccccc3c2NC(=O)c2cc(-c3ccc(Cl)cc3)on2)cc1`: the survival was 87%.
Then `COc1ccc(CNC(=O)CSc2nc(-c3ccc(OC)cc3)cc(C(F)(F)F)n2)cc1`, with 83%; and `CCCOc1ccc(CNC(=O)Cn2ncn3c(cc4sc(CC)cc43)c2=O)cc1`, with 94%; and `O=C(O)CCc1ccc(-c2ccc(Br)cc2)n1-c1ccccc1O`, with 64%.
`COc1ccc(CCCc2nnc(SCC(=O)Nc3ccc(Cl)cc3)o2)cc1`: the survival is 92%.
Regarding `Cc1ccc(CNC(=O)Nc2cc(C(=O)NCc3ccc(C(C)C)cc3)ccc2N2CCCC2)cc1`, the survival was 79%.
On to `CCCn1c(N)nc2c1c(=O)[nH]c(=O)n2C`, for which the survival is 71%.
Turning to `Cc1ccc(-c2onc(C)c2C)cc1S(=O)(=O)NC1CCCCC1`, the survival is 77%.
Regarding `O=C(Nc1sc2c(c1C(=O)c1ccccc1)CCCC2)c1ccco1`, the survival was 73%.
As to `CCOCCCNC(=O)c1c(NC(=O)c2nc(SC)ncc2Cl)sc2c1CCCC2`, the survival is 64%.
Then `O=C(Nc1nc2n(n1)C(c1ccc(Cl)cc1)C=C(c1ccccc1)N2)c1ccco1` (stereo unspecified), with 35% (active); and `CN(C)CCCN(C(=O)c1cccs1)c1nc2ccc(F)cc2s1`, with 92%; and `Fc1ccc(NCc2nc3ccccc3n2CCOc2ccccc2Cl)cc1`, with 91%.
Consider `O=C(Nc1cccc(C(F)(F)F)c1)Nc1cccs1`, for which the survival is -3% (active).
On to `CCc1ccc(-c2nc3cc(NC(=O)c4cc5ccccc5cc4OC)ccc3o2)cc1`, for which the survival was 11% (active).
For the compound `COc1ccc(C)cc1NC(=O)N1CCC(CN2CCC(C)CC2)CC1`, the survival was 91%.
Turning to `O=C(c1ccccc1Br)N(Cc1ccco1)Cc1ccco1`, the survival was 45% (active).
As to `CCCN(CCC)CCCNC(=O)c1cn(CC)c2ccc(S(=O)(=O)N(C)C3CCCCC3)cc2c1=O`, the survival was 94%.
Regarding `O=C(CSc1cn(CCNC(=O)c2c(F)cccc2F)c2ccccc12)Nc1ccc(F)cc1`, the survival is 128%.
Then `CCN(CC)C(=O)N1c2ccccc2Sc2ccccc21`, with 99%.
As for `N#C/C(=C\c1ccc(Cl)cc1)C(=O)NCC1CCCO1` (stereo unspecified), the survival was 44% (active).
As for `Cn1c(SCC(=O)N2c3ccccc3Sc3ccccc32)nnc1-c1ccco1`, the survival was 77%.
Then `COc1ccc(C(=O)N/N=C2/SCC(=O)N2C)c(OC)c1`, with 69%; and `COc1ccc(CNC(=O)CN2C(=O)CSc3ccc(S(=O)(=O)N4CCOCC4)cc32)c(OC)c1`, with 91%.
The figure for `COc1ccc2[nH]c(=O)c(CN(Cc3ccco3)C(=S)NC3CCCCC3)cc2c1` is 77%; for `CSc1ccc(-c2nc3cc(C)ccn3c2Nc2ccc(C)cc2)cc1` it is 95%.
As to `COc1cc2[nH]c(=O)n(Cc3ccc(C(=O)N4CCN(c5cc(Cl)ccc5C)CC4)cc3)c(=O)c2cc1OC`, the survival is 58%.
For the compound `Cc1nc2nc(SCC(=O)Nc3ccccc3Cl)nn2c(C)c1Cc1ccccc1`, the survival was 20% (active).
As to `O=C(CCC1CCCC1)N1CCc2c([nH]c3ccccc23)C1c1ccc(F)cc1` (stereo unspecified), the survival is 99%.
As for `COc1ccc(-c2nc(SCC(=O)NC3CCCC3)c(-c3ccc(OC)cc3)[nH]2)cc1`, the survival was 71%.
For the compound `CCOC(=O)c1cnn(-c2ccc(C(=O)Nc3cccc(C(C)=O)c3)cc2)c1N`, the survival is 55%.
The figure for `Cc1ccc(NC(=O)/C(C#N)=C/c2ccccc2Cl)cc1C` is 34% (active); for `CCN(CC)c1ccc(-c2nc(-c3ccccc3C)no2)cc1[N+](=O)[O-]` it is 68%.
With `O=C(CSCn1nnc2c(=O)[nH]c(Cc3ccc(F)cc3)nc21)Nc1ccccc1`, the survival was 52%.
On to `COc1ccc(-c2ccc(Nc3ccc(C(=O)N4CCCCCC4)cc3)nn2)cc1`, for which the survival was 71%.
For the compound `COc1cccc(N2CCN(S(=O)(=O)c3ccc(-c4ccno4)cc3OC)CC2)c1`, the survival is 64%.
Consider `Cc1ccccc1S(=O)Cc1ccc(C(=O)NCc2ccccc2Cl)o1` (stereo unspecified), for which the survival is 73%.
As to `NC(=O)c1ccc(-c2ccccc2)cc1C(N)=O`, the survival was 66% (active).
On to `COc1cc2c(C(=O)N3CCN(c4cccc(C)c4)C(C)C3)cn(CC(C)C)c(=O)c2cc1OC` (stereo unspecified), for which the survival was 46% (active).
On to `Cc1ccc2nc(Cl)c3cc(C(=O)NC4CCCCCC4)sc3c2c1`, for which the survival is 102%.
`COCCN(C(=O)c1ccccc1)c1nnc(-c2ccncc2)s1`: the survival is 94%.
Then `Cc1cc(C)cc(C(=O)Nc2c(C(=O)Nc3ccccc3F)oc3ccccc23)c1`, with 80%.
In the case of `CC(=O)c1cccc(NC(=O)c2nc(-c3ccccc3)n(-c3ccccc3C)n2)c1`, the survival was 76%.
For the compound `COc1ccc(NC(=S)N(Cc2ccco2)Cc2cc3cc(C)c(C)cc3[nH]c2=O)cc1`, the survival is 38% (active).
For `Cc1cc(C)cc(-n2ccn(Cc3ccc(F)cc3)c(=O)c2=O)c1`, the survival was 71%.
For `CCOC(=O)c1c(-c2ccccc2)csc1NC(=O)c1nc(SCC)ncc1Cl`, the survival is 87%.
In the case of `CCOc1ccc(CCNC(=O)c2c(C)oc3ncn(C)c(=O)c23)cc1`, the survival was 84%.
In the case of `CCCCN(CC)CCCNC(=O)c1cn(C)c(=O)c2c1c1ccccc1n2C`, the survival is 139%.
Consider `Cc1oc(C(C)(C)C)cc1C(=O)NCCO`, for which the survival was 77%.
As for `Cn1c(=O)c2c(nc(SCC(=O)Nc3ccc(F)cc3)n2Cc2ccccc2)n(C)c1=O`, the survival is 89%.
Regarding `O=C(CSc1nc2c(c(=O)[nH]1)CCCC2)Nc1ccccc1C(F)(F)F`, the survival was 58%.
Then `Cc1nn(-c2ccccc2)c2sc(C(=O)N/N=C/c3ccccc3)cc12`, with 110%; and `CC(=O)c1ccc(NS(=O)(=O)c2ccc(Br)s2)cc1`, with 47% (active).
Turning to `CCOc1ccc(CC(=O)NCCc2csc(-c3ccc(C)cc3)n2)cc1`, the survival is 88%.
